Article PMC7862700, “An all-to-all approach to the identification of sequence-specific readers for epigenetic DNA modifications on cytosine”

Columns and labels:
Experiment in all cases: DAPPL (digital affinity profiling via proximity ligation, sequencing); 10 mM Tris-HCl pH 7.5, 50 mM NaCl, 1 mM DTT, 4% glycerol, room temperature, 30 min; GST-TFs on glutathione beads, 16-mer random dsDNA library, 0.1% formaldehyde crosslink after washing; high values mean tight binding
[1] = target: T1, FEV (Homo sapiens, UniProt Q99581 1-238); settings: protein: recombinant; tags: N-terminal GST; dsDNA, one strand shown
T1 sequence: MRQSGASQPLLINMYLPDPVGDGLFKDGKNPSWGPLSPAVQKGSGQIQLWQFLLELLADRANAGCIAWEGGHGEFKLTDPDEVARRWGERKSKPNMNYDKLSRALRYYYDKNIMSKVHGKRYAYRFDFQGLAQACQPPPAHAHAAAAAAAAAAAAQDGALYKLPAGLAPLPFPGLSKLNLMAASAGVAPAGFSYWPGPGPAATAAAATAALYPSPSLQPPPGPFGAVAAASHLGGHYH
Summary of the method: (§1)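 The binding signal reported is, for every hexamer, its read frequency for a factor over its read frequency for the tag-only sample. Reads came from pools of yeast-expressed, GST-fused human transcription factors on glutathione beads, barcoded with DNA and mixed with that sample, which were incubated with 200 nmole of a random double-stranded 16-mer DNA library in Tris/NaCl/DTT/glycerol buffer at room temperature for 30 min. After washing, the pools were crosslinked with 0.1% formaldehyde, proximity-ligated with BsaI/T4 ligase for 1 h at 37 °C, PCR-amplified and sequenced on an Illumina NextSeq500.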

[2] = target: ETV5 (Homo sapiens, UniProt P41161 1-510); settings: protein: recombinant; tags: N-terminal GST; dsDNA, one strand shown
Summary of the method: as §1

[3] = target: HSF1 (Homo sapiens, UniProt Q00613 1-529); settings: protein: recombinant; tags: N-terminal GST; chain copies: 3; dsDNA, one strand shown
Summary of the method: as §1

[4] = target: T2, SPIC (Homo sapiens, UniProt Q8N5J4 1-248); settings: protein: recombinant; tags: N-terminal GST; dsDNA, one strand shown
T2 sequence: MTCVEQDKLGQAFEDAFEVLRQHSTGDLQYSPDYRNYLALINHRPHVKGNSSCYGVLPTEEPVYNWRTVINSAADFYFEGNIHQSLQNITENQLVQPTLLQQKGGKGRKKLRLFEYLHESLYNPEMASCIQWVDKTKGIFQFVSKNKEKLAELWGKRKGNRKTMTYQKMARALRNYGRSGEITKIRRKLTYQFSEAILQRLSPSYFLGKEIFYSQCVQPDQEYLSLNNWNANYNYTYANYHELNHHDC
Summary of the method: as §1

[5] = target: ELF4 (Homo sapiens, UniProt Q99607 1-663); settings: protein: recombinant; tags: N-terminal GST; dsDNA, one strand shown
Summary of the method: as §1

[6] = target: T3, ELK4 (Homo sapiens, UniProt P28324-2 1-405); settings: protein: recombinant; tags: N-terminal GST; dsDNA, one strand shown
T3 sequence: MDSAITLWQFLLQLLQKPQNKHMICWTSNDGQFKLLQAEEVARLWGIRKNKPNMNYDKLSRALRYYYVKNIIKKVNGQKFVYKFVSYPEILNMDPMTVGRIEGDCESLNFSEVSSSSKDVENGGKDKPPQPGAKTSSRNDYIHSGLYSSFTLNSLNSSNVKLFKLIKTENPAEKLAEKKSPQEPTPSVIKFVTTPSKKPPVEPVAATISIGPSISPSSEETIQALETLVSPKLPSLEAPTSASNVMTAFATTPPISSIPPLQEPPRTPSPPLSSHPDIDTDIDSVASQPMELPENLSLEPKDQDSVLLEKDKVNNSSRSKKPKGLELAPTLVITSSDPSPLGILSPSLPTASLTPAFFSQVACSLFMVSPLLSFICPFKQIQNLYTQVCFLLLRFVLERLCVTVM
Summary of the method: as §1

[7] = target: T4, ETV2 (Homo sapiens, UniProt O00321 1-342); settings: protein: recombinant; tags: N-terminal GST; dsDNA, one strand shown
T4 sequence: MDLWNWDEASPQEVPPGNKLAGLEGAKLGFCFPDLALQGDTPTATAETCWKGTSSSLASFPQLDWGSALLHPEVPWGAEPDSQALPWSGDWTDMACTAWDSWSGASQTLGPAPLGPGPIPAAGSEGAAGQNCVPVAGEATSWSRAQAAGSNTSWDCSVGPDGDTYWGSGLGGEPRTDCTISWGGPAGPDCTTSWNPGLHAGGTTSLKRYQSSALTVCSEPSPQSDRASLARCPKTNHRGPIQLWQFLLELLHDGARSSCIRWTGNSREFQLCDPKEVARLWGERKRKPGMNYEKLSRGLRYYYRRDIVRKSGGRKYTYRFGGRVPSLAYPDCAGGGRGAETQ
Summary of the method: as §1

[8] = target: T5, ELF3 (Homo sapiens, UniProt P78545 1-371); settings: protein: recombinant; tags: N-terminal GST; dsDNA, one strand shown
T5 sequence: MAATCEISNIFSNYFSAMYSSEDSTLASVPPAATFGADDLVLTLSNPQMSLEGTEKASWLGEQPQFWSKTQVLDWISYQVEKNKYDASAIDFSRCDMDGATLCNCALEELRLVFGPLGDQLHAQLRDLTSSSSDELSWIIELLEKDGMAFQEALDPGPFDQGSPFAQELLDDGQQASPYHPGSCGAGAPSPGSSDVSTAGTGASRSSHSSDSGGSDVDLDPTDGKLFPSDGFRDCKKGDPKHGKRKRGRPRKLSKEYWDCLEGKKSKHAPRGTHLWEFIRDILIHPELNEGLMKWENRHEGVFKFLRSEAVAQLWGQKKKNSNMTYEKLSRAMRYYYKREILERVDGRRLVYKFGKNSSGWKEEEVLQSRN
Summary of the method: as §1

[9] = target: CRX (Homo sapiens, UniProt O43186 1-299); settings: protein: recombinant; tags: N-terminal GST; dsDNA, one strand shown
Summary of the method: as §1

[10] = target: ETV1 (Homo sapiens, UniProt P50549 1-477); settings: protein: recombinant; tags: N-terminal GST; dsDNA, one strand shown
Summary of the method: as §1

[11] = target: T6, ERF (Homo sapiens, UniProt P50548 1-548); settings: protein: recombinant; tags: N-terminal GST; dsDNA, one strand shown
T6 sequence: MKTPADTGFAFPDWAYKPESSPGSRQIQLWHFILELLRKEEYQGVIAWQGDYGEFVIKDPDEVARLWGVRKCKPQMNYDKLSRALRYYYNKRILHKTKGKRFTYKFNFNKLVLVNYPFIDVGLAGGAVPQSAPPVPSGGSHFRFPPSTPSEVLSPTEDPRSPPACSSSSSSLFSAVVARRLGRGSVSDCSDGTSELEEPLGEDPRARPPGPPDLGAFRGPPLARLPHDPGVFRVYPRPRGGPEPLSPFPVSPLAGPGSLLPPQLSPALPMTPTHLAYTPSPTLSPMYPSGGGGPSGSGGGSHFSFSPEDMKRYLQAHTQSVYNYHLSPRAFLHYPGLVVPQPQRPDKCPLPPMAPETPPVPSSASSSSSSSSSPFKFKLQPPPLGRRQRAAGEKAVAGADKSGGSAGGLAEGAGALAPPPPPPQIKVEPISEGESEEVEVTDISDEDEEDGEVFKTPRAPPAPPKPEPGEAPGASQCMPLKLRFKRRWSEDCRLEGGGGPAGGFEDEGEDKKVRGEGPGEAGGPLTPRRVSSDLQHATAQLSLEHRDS
Summary of the method: as §1

[12] = target: T7, ETV3L (Homo sapiens, UniProt Q6ZN32 1-361); settings: protein: recombinant; tags: N-terminal GST; dsDNA, one strand shown
T7 sequence: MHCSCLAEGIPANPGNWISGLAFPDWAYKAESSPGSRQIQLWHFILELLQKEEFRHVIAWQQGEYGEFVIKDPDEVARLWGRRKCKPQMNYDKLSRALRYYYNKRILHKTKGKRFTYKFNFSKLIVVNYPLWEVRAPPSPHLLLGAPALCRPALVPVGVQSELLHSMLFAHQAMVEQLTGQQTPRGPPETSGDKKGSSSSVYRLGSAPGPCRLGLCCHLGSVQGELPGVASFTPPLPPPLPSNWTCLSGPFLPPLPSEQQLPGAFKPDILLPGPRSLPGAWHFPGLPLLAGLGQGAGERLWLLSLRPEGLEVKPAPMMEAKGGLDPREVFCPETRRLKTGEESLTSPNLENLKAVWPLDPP
Summary of the method: as §1

[13] = target: T8, ETS2 (Homo sapiens, UniProt P15036 1-469); settings: protein: recombinant; tags: N-terminal GST; dsDNA, one strand shown
T8 sequence: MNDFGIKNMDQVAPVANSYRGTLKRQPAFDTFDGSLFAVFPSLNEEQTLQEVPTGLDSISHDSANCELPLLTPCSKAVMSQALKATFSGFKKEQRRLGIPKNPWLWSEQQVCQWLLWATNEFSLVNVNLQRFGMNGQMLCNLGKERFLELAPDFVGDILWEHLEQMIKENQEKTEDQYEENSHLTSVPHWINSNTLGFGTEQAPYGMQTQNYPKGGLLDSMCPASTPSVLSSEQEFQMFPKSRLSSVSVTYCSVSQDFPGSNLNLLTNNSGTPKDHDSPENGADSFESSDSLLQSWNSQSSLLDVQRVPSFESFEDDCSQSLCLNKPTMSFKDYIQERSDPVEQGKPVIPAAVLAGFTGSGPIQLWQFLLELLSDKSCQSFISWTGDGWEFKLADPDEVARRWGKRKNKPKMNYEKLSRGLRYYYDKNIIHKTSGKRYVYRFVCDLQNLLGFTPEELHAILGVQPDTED
Summary of the method: as §1

[14] = target: T9, SPDEF (Homo sapiens, UniProt O95238 1-335); settings: protein: recombinant; tags: N-terminal GST; dsDNA, one strand shown
T9 sequence: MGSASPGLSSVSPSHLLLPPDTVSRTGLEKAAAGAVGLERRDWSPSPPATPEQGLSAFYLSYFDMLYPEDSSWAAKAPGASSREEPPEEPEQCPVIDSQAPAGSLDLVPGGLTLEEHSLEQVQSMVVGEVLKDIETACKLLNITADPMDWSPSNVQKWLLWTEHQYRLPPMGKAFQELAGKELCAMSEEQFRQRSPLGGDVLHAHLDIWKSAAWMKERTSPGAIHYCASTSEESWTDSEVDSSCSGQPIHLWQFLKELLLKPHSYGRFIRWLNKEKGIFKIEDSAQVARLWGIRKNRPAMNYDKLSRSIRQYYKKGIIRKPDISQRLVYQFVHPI
Summary of the method: as §1

[15] = target: T10, ETV7 (Homo sapiens, UniProt Q9Y603 1-341); settings: protein: recombinant; tags: N-terminal GST; dsDNA, one strand shown
T10 sequence: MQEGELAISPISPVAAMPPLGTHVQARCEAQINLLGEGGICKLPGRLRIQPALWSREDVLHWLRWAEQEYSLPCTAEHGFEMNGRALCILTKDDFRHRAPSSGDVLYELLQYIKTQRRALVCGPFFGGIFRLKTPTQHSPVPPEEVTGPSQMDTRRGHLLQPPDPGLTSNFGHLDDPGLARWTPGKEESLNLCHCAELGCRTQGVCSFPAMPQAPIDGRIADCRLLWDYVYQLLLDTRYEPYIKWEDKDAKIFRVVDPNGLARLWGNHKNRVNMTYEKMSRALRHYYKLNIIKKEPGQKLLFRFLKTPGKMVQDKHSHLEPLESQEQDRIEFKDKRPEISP
Summary of the method: as §1

[16] = target: T11, ELF5 (Homo sapiens, UniProt Q9UKW6-2 1-255); settings: protein: recombinant; tags: N-terminal GST; dsDNA, one strand shown
T11 sequence: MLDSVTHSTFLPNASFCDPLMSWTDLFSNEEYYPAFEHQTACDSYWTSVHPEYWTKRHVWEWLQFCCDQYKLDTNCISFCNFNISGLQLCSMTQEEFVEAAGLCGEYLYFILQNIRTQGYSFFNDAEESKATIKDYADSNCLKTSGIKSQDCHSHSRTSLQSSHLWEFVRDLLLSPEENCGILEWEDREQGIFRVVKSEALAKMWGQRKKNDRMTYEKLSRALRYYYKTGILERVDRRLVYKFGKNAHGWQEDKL
Summary of the method: as §1

[17] = target: T12, ETV3 (Homo sapiens, UniProt P41162-2 1-143); settings: protein: recombinant; tags: N-terminal GST; dsDNA, one strand shown
T12 sequence: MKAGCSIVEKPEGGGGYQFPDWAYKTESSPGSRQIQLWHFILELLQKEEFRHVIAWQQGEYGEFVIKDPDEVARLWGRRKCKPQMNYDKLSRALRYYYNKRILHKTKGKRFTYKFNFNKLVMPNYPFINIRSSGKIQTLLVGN
Summary of the method: as §1

[18] = target: ETV6 (Homo sapiens, UniProt P41212 1-452); settings: protein: recombinant; tags: N-terminal GST; dsDNA, one strand shown
Summary of the method: as §1

Sequence of ELF4 (Q99607 whole entry): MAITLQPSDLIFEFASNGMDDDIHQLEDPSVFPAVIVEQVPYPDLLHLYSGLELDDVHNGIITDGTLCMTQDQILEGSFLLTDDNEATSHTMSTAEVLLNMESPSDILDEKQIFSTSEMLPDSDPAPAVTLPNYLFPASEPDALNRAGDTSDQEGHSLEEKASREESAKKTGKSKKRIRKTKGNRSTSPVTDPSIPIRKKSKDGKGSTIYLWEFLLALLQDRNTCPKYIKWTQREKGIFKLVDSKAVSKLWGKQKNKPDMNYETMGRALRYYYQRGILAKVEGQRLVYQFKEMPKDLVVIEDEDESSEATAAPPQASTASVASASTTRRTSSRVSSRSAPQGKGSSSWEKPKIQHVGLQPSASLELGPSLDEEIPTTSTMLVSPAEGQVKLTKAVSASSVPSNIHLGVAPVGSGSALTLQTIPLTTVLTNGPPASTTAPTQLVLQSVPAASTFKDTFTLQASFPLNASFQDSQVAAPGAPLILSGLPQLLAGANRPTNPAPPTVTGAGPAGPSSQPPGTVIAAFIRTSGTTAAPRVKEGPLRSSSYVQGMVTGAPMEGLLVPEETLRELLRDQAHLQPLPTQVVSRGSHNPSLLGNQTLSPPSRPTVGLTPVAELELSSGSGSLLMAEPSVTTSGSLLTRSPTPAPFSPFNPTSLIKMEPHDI
Sequence of ETV1 (P50549 whole entry): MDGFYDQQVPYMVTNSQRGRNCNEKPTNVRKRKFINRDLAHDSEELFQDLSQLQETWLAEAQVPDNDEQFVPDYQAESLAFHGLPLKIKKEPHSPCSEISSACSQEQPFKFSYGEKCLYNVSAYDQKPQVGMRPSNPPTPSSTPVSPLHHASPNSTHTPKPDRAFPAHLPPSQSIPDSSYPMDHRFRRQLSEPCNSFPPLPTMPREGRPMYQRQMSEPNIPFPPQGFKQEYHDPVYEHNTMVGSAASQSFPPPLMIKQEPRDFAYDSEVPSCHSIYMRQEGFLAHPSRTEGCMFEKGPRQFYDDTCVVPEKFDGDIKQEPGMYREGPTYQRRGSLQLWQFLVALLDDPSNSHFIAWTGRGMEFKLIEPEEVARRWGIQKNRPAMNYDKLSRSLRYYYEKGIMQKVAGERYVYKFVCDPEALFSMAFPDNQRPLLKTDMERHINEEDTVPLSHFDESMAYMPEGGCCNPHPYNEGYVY
Sequence of HSF1 (Q00613 whole entry): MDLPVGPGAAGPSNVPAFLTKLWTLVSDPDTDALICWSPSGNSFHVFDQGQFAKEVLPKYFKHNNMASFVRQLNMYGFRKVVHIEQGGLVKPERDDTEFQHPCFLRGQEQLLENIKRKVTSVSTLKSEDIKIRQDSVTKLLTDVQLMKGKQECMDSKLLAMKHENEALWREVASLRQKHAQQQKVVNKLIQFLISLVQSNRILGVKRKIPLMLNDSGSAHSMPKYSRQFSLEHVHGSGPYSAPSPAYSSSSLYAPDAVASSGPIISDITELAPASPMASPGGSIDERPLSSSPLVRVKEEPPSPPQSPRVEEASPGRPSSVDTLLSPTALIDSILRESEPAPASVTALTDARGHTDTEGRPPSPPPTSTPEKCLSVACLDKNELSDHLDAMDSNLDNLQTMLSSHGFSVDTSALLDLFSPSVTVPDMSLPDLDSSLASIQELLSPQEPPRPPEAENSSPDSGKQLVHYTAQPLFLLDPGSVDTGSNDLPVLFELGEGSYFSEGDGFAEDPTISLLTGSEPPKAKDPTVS
Sequence of ETV6 (P41212 whole entry): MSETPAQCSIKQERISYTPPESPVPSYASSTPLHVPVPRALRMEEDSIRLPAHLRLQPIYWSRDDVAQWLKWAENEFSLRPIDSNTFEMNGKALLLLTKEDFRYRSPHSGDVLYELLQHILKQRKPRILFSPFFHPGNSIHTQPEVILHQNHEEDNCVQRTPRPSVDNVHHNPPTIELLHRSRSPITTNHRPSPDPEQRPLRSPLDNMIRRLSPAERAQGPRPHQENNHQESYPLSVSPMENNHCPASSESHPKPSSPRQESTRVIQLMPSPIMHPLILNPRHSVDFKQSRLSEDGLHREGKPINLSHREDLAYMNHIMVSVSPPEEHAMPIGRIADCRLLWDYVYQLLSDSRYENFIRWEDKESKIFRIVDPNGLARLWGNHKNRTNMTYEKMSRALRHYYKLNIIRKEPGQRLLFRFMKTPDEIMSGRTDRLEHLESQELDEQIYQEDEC
Sequence of ETV5 (P41161 whole entry): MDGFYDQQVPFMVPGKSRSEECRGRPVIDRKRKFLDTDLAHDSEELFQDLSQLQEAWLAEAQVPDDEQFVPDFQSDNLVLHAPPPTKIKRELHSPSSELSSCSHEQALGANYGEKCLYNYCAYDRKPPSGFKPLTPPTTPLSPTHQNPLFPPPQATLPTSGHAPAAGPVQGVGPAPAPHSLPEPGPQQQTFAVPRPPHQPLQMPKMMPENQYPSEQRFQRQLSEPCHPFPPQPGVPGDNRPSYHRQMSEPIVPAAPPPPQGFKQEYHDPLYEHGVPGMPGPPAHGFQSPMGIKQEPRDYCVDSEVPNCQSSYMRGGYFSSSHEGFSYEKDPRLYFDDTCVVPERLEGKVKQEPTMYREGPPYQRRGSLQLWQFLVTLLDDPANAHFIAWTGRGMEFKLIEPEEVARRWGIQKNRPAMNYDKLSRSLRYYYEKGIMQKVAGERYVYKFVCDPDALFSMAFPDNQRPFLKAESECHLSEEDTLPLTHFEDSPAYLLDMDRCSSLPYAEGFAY
Sequence of CRX (O43186 whole entry): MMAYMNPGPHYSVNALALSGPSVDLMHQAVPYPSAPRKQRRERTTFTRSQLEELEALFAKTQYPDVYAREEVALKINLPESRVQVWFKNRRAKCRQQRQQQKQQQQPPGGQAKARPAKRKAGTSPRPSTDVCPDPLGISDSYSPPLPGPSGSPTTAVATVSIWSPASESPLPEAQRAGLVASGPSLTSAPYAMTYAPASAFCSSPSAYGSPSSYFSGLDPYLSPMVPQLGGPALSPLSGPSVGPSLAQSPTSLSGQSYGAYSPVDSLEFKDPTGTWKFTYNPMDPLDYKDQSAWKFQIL

## GCTCAA
[1]
  binding signal: 1.07 fold enrichment (6-mer frequency, TF over GST control)
[2]
  binding signal: 1.12 fold enrichment (6-mer frequency, TF over GST control)
[3]
  binding signal: 1.16 fold enrichment (6-mer frequency, TF over GST control)
[4]
  binding signal: 1.19 fold enrichment (6-mer frequency, TF over GST control)
[5]
  binding signal: 1.16 fold enrichment (6-mer frequency, TF over GST control)
[6]
  binding signal: 1.03 fold enrichment (6-mer frequency, TF over GST control)
[7]
  binding signal: 1.1 fold enrichment (6-mer frequency, TF over GST control)
[8]
  binding signal: 1.11 fold enrichment (6-mer frequency, TF over GST control)
[9]
  binding signal: 1.31 fold enrichment (6-mer frequency, TF over GST control)
[10]
  binding signal: 1.1 fold enrichment (6-mer frequency, TF over GST control)
[11]
  binding signal: 1.08 fold enrichment (6-mer frequency, TF over GST control)
[12]
  binding signal: 1.13 fold enrichment (6-mer frequency, TF over GST control)
[13]
  binding signal: 1.11 fold enrichment (6-mer frequency, TF over GST control)
[14]
  binding signal: 1.04 fold enrichment (6-mer frequency, TF over GST control)
[15]
  binding signal: 1.16 fold enrichment (6-mer frequency, TF over GST control)
[16]
  binding signal: 1 fold enrichment (6-mer frequency, TF over GST control)
[17]
  binding signal: 1.04 fold enrichment (6-mer frequency, TF over GST control)
[18]
  binding signal: 1.1 fold enrichment (6-mer frequency, TF over GST control)
